In PubChem BioAssay (Tox21) one finds Potency and activity change, positive = activation data, which are given here for 19 compounds.

Values joined by “and” are separate entries in the source; they are usually repeats but may differ in a detail not shown here. Equal entries are not always repeated. Results filed as inconclusive are left out. More than one record can exist for a structure, and the calls need not agree. Active and inactive are the calls of the source. Unless noted, calls come from the whole dose curve; as a rule, active = well fitted curve in the direction sought with a large enough effect in the repeat runs; inconclusive = weak or mixed curves; inactive = no such curve, though single readings can be large; an effect the other way counts as inactive or inconclusive.

The nature of assay [1]: qHTS assay to identify small molecule agonists of H2AX (AID 1224845; active = well fitted activation curve with a large enough effect in the signal ratio in the repeat runs, not every such curve was filed as active; the % refers to the signal ratio). The procedure, abridged:
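Wild-type CHO-K1 cells plated overnight, then exposed 3 hr at 37C to compounds at 15 concentrations (0.76% DMSO). Lysed, then HTRF anti-pH2AX(S139)-cryptate/anti-H2AX-d2 detection after 24 hr at room temperature; emissions 665 and 620 nm.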

Assay [2] is described as follows: qHTS assay to identify small molecule agonists of H2AX - cell viability counter screen (AID 1224847; calls by dose curve; note: top concentration of the series differs between compounds; nearly all actives have a fitted effect of over 30% in size). The essentials:
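After overnight plating of 1000 CHO-K1 cells per well, a 15-concentration compound series was applied for 3 hr at 37C. Luminescence from CellTiter-Glo, read following 30 min at room temperature, reflected cell viability.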
A general note: In qHTS, concentration-response curves come from the screen itself.

Assay [3] in a line: qHTS assay to identify small molecule antagonists of the estrogen related receptor (ERR) signaling pathway from Tox21 library (AID 1224848). Note: nearly all actives have a fitted effect of over 50% in size. Note: potency is the fitted concentration of half-maximal effect. The essentials: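 Tox21 10K compounds in DMSO tested for ERR pathway antagonism in NTP's ERR cell line; 18 h, 37 C exposure; ONE-Glo luminescence.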
Assay [4] can be described thus: qHTS assay to identify small molecule agonists of the estrogen related receptor (ERR) signaling pathway from Tox21 library (AID 1224849; calls by dose curve; note: nearly all actives have a fitted effect of over 15% in size). The following applies: ERR reporter cell line, ONE-Glo luciferase, 18 h. The essentials: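 Luminescent agonist read-out (One-Glo, 30-minute room-temperature incubation) following 18-hour compound treatment at 37 C of the ERR cell line, which had been plated 6 hours before dosing.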

A short description of assay [5]: qHTS RealTime-Glo MT Cell Viability Assay in HepG2 cells - 24 hour (AID 1224867). Note: nearly all actives have a fitted effect of over 50% in size. The essentials:
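Real-time, nonlytic viability: 600 HepG2 cells/well mixed with NanoLuc enzyme plus prosubstrate; 5 h settle, compound (DMSO) added by pintool; luminescence monitored over 40 h at 37 C.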

A short description of assay [6]: qHTS RealTime-Glo MT Cell Viability Assay in HEK293 cells - 32 hour (AID 1224868). Note: nearly all actives have a fitted effect of over 50% in size. Note: potency is the fitted concentration of half-maximal effect. The procedure, abridged:
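Cells + reagent dispensed (600 cells/well, HEK293) → 5 h at 37 C/5% CO2 → 23 nL compound in DMSO pinned → 40 h at 37 C → luminescence read at 0, 8, 16, 24, 32, 40 h.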

Assay [7] can be described thus: A CellTox Green Cytotoxicity Assay to monitor cytotoxicity in HEK293 cells - 0 hour (AID 1224869). Note: nearly all actives have a fitted effect of over 50% in size. The essentials: (§1)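 Fluorescence from a DNA-binding dye excluded by viable cells was measured repeatedly in the same HEK293 wells (600 cells/well) during continuous compound exposure at 37 C. Each assay gives one read point: 0, 8, 16, 24, 32 or 40 h.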
Assay [8] can be described thus: qHTS RealTime-Glo MT Cell Viability Assay in HepG2 cells - 40 hour (AID 1224870). Note: nearly all actives have a fitted effect of over 50% in size. The essentials: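 HepG2 cells mixed with RealTime-Glo MT reagents (NanoLuc plus cell-permeant prosubstrate) were seeded at 600 cells/well, incubated 5 h at 37 C/5% CO2, then pinned with compounds in DMSO; nonlytic luminescence tracked viability during 40 h treatment.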
The nature of assay [9]: A CellTox Green Cytotoxicity Assay to monitor cytotoxicity in HEK293 cells - 40 hour (AID 1224871). Note: nearly all actives have a fitted effect of over 45% in size. Note: potency is the fitted concentration of half-maximal effect. The procedure, abridged: as §1
A short description of assay [10]: qHTS assay to identify small molecule agonists of the hypoxia (HIF-1) signaling pathway (AID 1224846; active = well fitted activation curve with a large enough effect in the signal ratio in the repeat runs, not every such curve was filed as active; the % refers to the signal ratio). The essentials:
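Compounds added to ME-180 cells carrying hypoxia-response-element beta-lactamase reporter (0.5% dialyzed FBS, 5 h preplating), 17 h at 37C; agonist activity detected by CCF4-AM B/G FRET read-out.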
% is set by controls: 0 for no effect and ±100 for the full control effect.

On to `O=C1CC2(CCCC2)CC(=O)N1CCCCN1CCN(c2ncccn2)CC1`, for which the Potency result in assay [1], in assay [2], in assay [5], in assay [7], in assay [8] and in assay [9] was “inactive” throughout. The Potency in [3] is 30.6 µM (active) and inactive; in [6], 43.6 µM (active) and inactive. The activity change, positive = activation in [4] (at 42.5 µM (top of the series)) is -12.4% (inactive); in assay [4] (at 92.4 µM (top of the series)), -47% (inactive).
For `CC[C@@H](N)CO`, the Potency result in [1], in assay [10], in assay [2], in assay [3], in assay [5] and in assay [6] was “inactive” in each case. Also, the Potency result in assay [7], in assay [8] and in assay [9] was “inactive” in each case. Further, the activity change, positive = activation in assay [4] (at 92.4 µM (top of the series)) was -0.0387% (inactive).
`COc1ccc(COC(C)=O)cc1`: the Potency entry in [1], in assay [2], in assay [3], in assay [5], in assay [6] and in [7] was “inactive” throughout. Besides, the Potency result in [8] and in [9] was “inactive” in each case. For the same compound, in [4] (at 92.4 µM (top of the series)), the activity change, positive = activation was 0.212% (inactive) and 1.93% (inactive).
In the case of `CCN(CC)C(=O)Nc1ccc(OCC(O)CNC(C)(C)C)c(C(C)=O)c1` (stereo unspecified), the Potency entry in assay [1], in [2], in [3], in [5], in assay [6] and in assay [7] was “inactive” in each case. Also, the Potency result in assay [8] and in [9] was “inactive” each time. For the same compound, the activity change, positive = activation in assay [4] (at 42.5 µM (top of the series)) is -6.6% (inactive).
Consider `CC(C)(C)NC(=O)[C@@H]1CN(Cc2cccnc2)CCN1C[C@@H](O)C[C@@H](Cc1ccccc1)C(=O)N[C@H]1c2ccccc2C[C@H]1O`, for which the Potency result in [1], in assay [10], in [2], in assay [5], in assay [6] and in [7] was “inactive” throughout. Also, the Potency entry in assay [8] and in [9] was “inactive” in each case.
As for `C=CC(=O)OCCCCCCCC`, the Potency entry in assay [1], in [10], in [2], in [3], in assay [5] and in assay [6] was “inactive” each time. The Potency result in [7], in assay [8] and in assay [9] was “inactive” in each case. The activity change, positive = activation in [4] (at 92.4 µM (top of the series)) is 2.1% (inactive).
In the case of `CC(C)CCOC(=O)c1ccc(N(C)C)cc1`, the Potency entry in assay [1], in [2], in assay [3], in [5], in [6] and in assay [7] was “inactive” each time. For the same compound, the Potency result in assay [8] and in assay [9] was “inactive” throughout. In addition, the activity change, positive = activation in assay [4] (at 42.5 µM (top of the series)) was 81.2% (active).
On to `CC(=O)CC(C)=O`, for which the Potency result in assay [1], in assay [10], in [2], in assay [3], in [5] and in [6] was “inactive” each time. Further, the Potency result in assay [7], in [8] and in assay [9] was “inactive” each time. In addition, the activity change, positive = activation in [4] (at 92.4 µM (top of the series)) was 3.5% (inactive).
As for `OCC(CO)N[C@H]1C[C@](O)(CO)[C@@H](O)[C@H](O)[C@H]1O`, the Potency result in [1], in assay [10], in assay [2], in assay [5], in [6] and in assay [7] was “inactive” each time. Further, the Potency entry in assay [8] and in assay [9] was “inactive” each time. The activity change, positive = activation in [4] (at 42.5 µM (top of the series)) is 2.44% (inactive).
In the case of `CCCCCCC(O)CCCCCCCCCCC(=O)O` (stereo unspecified), the Potency entry in assay [1], in [10], in assay [2], in assay [5], in assay [6] and in assay [7] was “inactive” each time. Besides, the Potency entry in assay [8] and in assay [9] was “inactive” throughout. Further, the activity change, positive = activation in assay [4] (at 92.4 µM (top of the series)) was -9.99% (inactive) and -15.5% (inactive).
For `CC(=O)OCC1=C(C(=O)O)N2C(=O)[C@@H](NC(=O)Cc3cccs3)[C@H]2SC1`, the Potency entry in assay [1], in assay [10], in assay [2], in assay [5], in assay [6] and in [7] was “inactive” each time. The Potency result in [8] and in [9] was “inactive” throughout.
Take `Nc1nc(=S)c2[nH]cnc2[nH]1`: the Potency entry in assay [1], in [10], in assay [2], in [5], in assay [7] and in assay [8] was “inactive” in each case. Besides, in assay [9], the Potency entry was “inactive”. Also, the Potency in assay [6] was 23.9 µM (active) and 19.5 µM (active).
As to `CNC1(C)C2CCC(C2)C1(C)C` (stereo unspecified), the Potency entry in [1], in assay [2], in assay [3], in assay [5], in assay [6] and in [7] was “inactive” in each case. The Potency entry in assay [8] and in assay [9] was “inactive” each time. Besides, in assay [4] (at 42.5 µM (top of the series)), the activity change, positive = activation was 0.179% (inactive).
For the compound `Cc1ccnc2c1NC(=O)c1cccnc1N2C1CC1`, the Potency entry in assay [1], in assay [10], in assay [5], in assay [6], in assay [7] and in assay [8] was “inactive” each time. The Potency result in assay [9] was “inactive”.
Take `C=C(C)C(=O)O`: the Potency entry in assay [1], in assay [10], in assay [2], in assay [5], in assay [6] and in assay [7] was “inactive” in each case. Also, the Potency result in [8] and in assay [9] was “inactive” in each case.
For `CC(C)(C)NCC(O)COc1ccccc1OCC1CCCO1` (stereo unspecified), the Potency result in [1], in assay [10], in [2], in [3], in assay [5] and in [6] was “inactive” each time. Also, the Potency entry in [7], in assay [8] and in [9] was “inactive” in each case. Further, in [4] (at 42.5 µM (top of the series)), the activity change, positive = activation is 4.72% (inactive).
As for `O=C(Cl)c1cccc(C(=O)Cl)c1`, the Potency entry in assay [1], in [10], in [5], in assay [6], in assay [7] and in [8] was “inactive” each time. Besides, the Potency result in [9] was “inactive”.
For `c1cnc2cc3c(cc2n1)C1CNCC3C1`, the Potency result in [1], in [10], in assay [2], in assay [5], in assay [6] and in assay [7] was “inactive” throughout. The Potency result in [8] and in [9] was “inactive” each time. The activity change, positive = activation in assay [4] (at 42.5 µM (top of the series)) is 1.11% (inactive).
In the case of `CC(=O)C1=C(C)[C@@H]2C[C@@]3(C1)[C@H](C)CC[C@H]3C2(C)C`, the Potency entry in [1], in [10], in assay [5], in assay [6], in assay [7] and in assay [8] was “inactive” throughout. For the same compound, in assay [9], the Potency was 32.3 µM (active) and inactive.
